Measurements as given in PubChem BioAssay (NCI).
The panel holds about 79,000 compounds, 15% with a hit somewhere; the sample as a whole holds those more often. Unmarked numbers belong to inactive results. The source made the active and inactive calls. No stated cut-off is given here; in the data, active means growth inhibition above about 70%; inactive means the rest.

Key:
[1] = NCI Yeast Anticancer Drug Screen. Data for the rad50 strain (AID 155);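 further: 0% = growth of vehicle-only cultures of the same strain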; details: S. cerevisiae rad50 strain growth inhibition, active compounds read high
How it was run: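 Genetically altered yeast (DNA repair pathway); compound treatment; growth inhibition vs vehicle ctrl.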

[2] = NCI Yeast Anticancer Drug Screen. Data for the mec2-1 strain (AID 157); details: S. cerevisiae mec2-1 strain, active compounds read high
How it was run: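 Yeast mec2-1 mutant treated with compound. Readout: growth inhibition vs vehicle controls.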

[3] = NCI Yeast Anticancer Drug Screen. Data for the sgs1 mgt1 strain (AID 161);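 further: 0% = growth of cultures given vehicle only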; details: S. cerevisiae sgs1 mgt1 strain, active compounds read high
How it was run: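 Read-out: growth inhibition vs vehicle controls. Cells: mutant yeast strain deficient in DNA damage repair.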

[4] = NCI Yeast Anticancer Drug Screen. Data for the cln2 rad14 strain (AID 165);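 further: 0% = growth equal to vehicle treated cultures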; details: S. cerevisiae cln2 rad14 strain, active compounds read high
How it was run: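 cln2 rad14 yeast strain; compound exposure; growth inhibition read vs vehicle controls.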

[5] = NCI Yeast Anticancer Drug Screen. Data for the bub3 strain (AID 167); details: S. cerevisiae bub3 mutant strain, active compounds read high
How it was run: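 Yeast carrying a defined mutation is treated with each compound, and growth is compared with that of vehicle-exposed cells to give inhibition.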

[6] = NCI Yeast Anticancer Drug Screen. Data for the mlh1 rad18 strain (AID 175); details: S. cerevisiae mlh1 rad18 strain growth inhibition, active compounds read high
How it was run: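 Yeast w/ defined DNA-repair lesions; compound exposure; growth vs vehicle controls → % inhibition.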

[7] = at 5.0 µM (retest, dose inferred, filed as 0.5)
[8] = at 50.0 µM (retest, dose inferred, filed as 5.0)

C/C(=N\NC(=S)Nc1ccc(C(=O)O)cc1C)c1ccc2ccccc2n1
growth inhibition [1, 7]: 1% | growth inhibition [1, 8]: 55% | growth inhibition ([1]; at 50.0 µM): 86.2% (active) | growth inhibition [2, 7]: 20% | growth inhibition [2, 8]: 62% | growth inhibition ([2]; at 50.0 µM): 97.8% (active) | growth inhibition [3, 7]: -3% | growth inhibition [3, 8]: 42% | growth inhibition ([3]; at 50.0 µM): 81.6% (active) | growth inhibition [4, 7]: 11% | growth inhibition [4, 8]: 30% | growth inhibition ([4]; at 50.0 µM): 33% | growth inhibition [5, 7]: 0% | growth inhibition [5, 8]: 45% | growth inhibition ([5]; at 50.0 µM): 34% | growth inhibition [6, 7]: -1% | growth inhibition [6, 8]: 49% | growth inhibition ([6]; at 50.0 µM): 91.7% (active)

Oc1cc2ccccc2cc1O
growth inhibition [1, 7]: 6% | growth inhibition [1, 8]: 90% (active) | growth inhibition ([1]; at 50.0 µM): 95.5% (active) | growth inhibition [2, 7]: 5% | growth inhibition [2, 8]: 77% (active) | growth inhibition ([2]; at 50.0 µM): 86% (active) | growth inhibition [3, 7]: 2% | growth inhibition [3, 8]: 88% (active) | growth inhibition ([3]; at 50.0 µM): 93.8% (active) | growth inhibition [4, 7]: 3% | growth inhibition [4, 8]: 90% (active) | growth inhibition ([4]; at 50.0 µM): 92.4% (active) | growth inhibition [5, 7]: 5% | growth inhibition [5, 8]: 92% (active) | growth inhibition ([5]; at 50.0 µM): 96.1% (active) | growth inhibition [6, 7]: 5% | growth inhibition [6, 8]: 93% (active) | growth inhibition ([6]; at 50.0 µM): 96% (active)

CCOC(=O)c1[nH]cc(C)c1-c1ccc2c(-c3ccccc3)nc3ccccc3n12
growth inhibition [1, 7]: 5% | growth inhibition [1, 8]: 65% | growth inhibition ([1]; at 50.0 µM): 44.8% | growth inhibition [2, 7]: 7% | growth inhibition [2, 8]: 61% | growth inhibition ([2]; at 50.0 µM): 64.2% | growth inhibition [3, 7]: 3% | growth inhibition [3, 8]: 70% (active) | growth inhibition ([3]; at 50.0 µM): 60.4% | growth inhibition [4, 7]: 12% | growth inhibition [4, 8]: 81% (active) | growth inhibition ([4]; at 50.0 µM): 38.8% | growth inhibition [5, 7]: 9% | growth inhibition [5, 8]: 79% (active) | growth inhibition ([5]; at 50.0 µM): 40.6% | growth inhibition [6, 7]: 12% | growth inhibition [6, 8]: 73% (active) | growth inhibition ([6]; at 50.0 µM): 69%

CC(=O)Oc1c(-c2ccccc2)cc([N+](=O)[O-])cc1[N+](=O)[O-]
growth inhibition [1, 7]: 13% | growth inhibition [1, 8]: 93% (active) | growth inhibition ([1]; at 50.0 µM): 95.8% (active) | growth inhibition [2, 7]: 19% | growth inhibition [2, 8]: 93% (active) | growth inhibition ([2]; at 50.0 µM): 93.5% (active) | growth inhibition [3, 7]: 31% | growth inhibition [3, 8]: 88% (active) | growth inhibition ([3]; at 50.0 µM): 93.6% (active) | growth inhibition [4, 7]: 17% | growth inhibition [4, 8]: 59% | growth inhibition ([4]; at 50.0 µM): 74.4% (active) | growth inhibition [5, 7]: 24% | growth inhibition [5, 8]: 65% | growth inhibition ([5]; at 50.0 µM): 94.5% (active) | growth inhibition [6, 7]: 54% | growth inhibition [6, 8]: 97% (active) | growth inhibition ([6]; at 50.0 µM): 91.7% (active)

COc1ccc(C2c3cc4c(cc3OC(N3CCCC3)C2C)OCO4)c(OC)c1 (configuration not stated)
growth inhibition [1, 7]: -3% | growth inhibition [1, 8]: 77% (active) | growth inhibition ([1]; at 50.0 µM): 94.5% (active) | growth inhibition [2, 7]: -5% | growth inhibition [2, 8]: 53% | growth inhibition ([2]; at 50.0 µM): 94.2% (active) | growth inhibition [3, 7]: 1% | growth inhibition [3, 8]: 74% (active) | growth inhibition ([3]; at 50.0 µM): 88.2% (active) | growth inhibition [4, 7]: -4% | growth inhibition [4, 8]: 68% | growth inhibition ([4]; at 50.0 µM): 71% (active) | growth inhibition [5, 7]: -6% | growth inhibition [5, 8]: 68% | growth inhibition ([5]; at 50.0 µM): 87.8% (active) | growth inhibition [6, 7]: -3% | growth inhibition [6, 8]: 82% (active) | growth inhibition ([6]; at 50.0 µM): 93.5% (active)

O=C1CCC(O)N1CN1C(=O)CCC1O (configuration not stated)
growth inhibition [1, 7]: -4% | growth inhibition [1, 8]: 1% | growth inhibition ([1]; at 50.0 µM): 36.1% | growth inhibition [2, 7]: -4% | growth inhibition [2, 8]: -17% | growth inhibition ([2]; at 50.0 µM): 18.4% | growth inhibition [3, 7]: 9% | growth inhibition [3, 8]: -3% | growth inhibition ([3]; at 50.0 µM): 22.9% | growth inhibition [4, 7]: -17% | growth inhibition [4, 8]: 10% | growth inhibition ([4]; at 50.0 µM): 20.8% | growth inhibition [5, 7]: 18% | growth inhibition [5, 8]: -4% | growth inhibition ([5]; at 50.0 µM): 22.1% | growth inhibition [6, 7]: -6% | growth inhibition [6, 8]: -10% | growth inhibition ([6]; at 50.0 µM): 46.5%

CNC1=C2NC(=O)/C(C)=C\C=C\C(C)C(O)C(C)C(O)C(C)C(OC(C)=O)C(C)C(OC)/C=C/OC3(C)Oc4c(C)c(O)c(c(c4C3=O)C1=O)C2=O (configuration not stated)
growth inhibition [1, 7]: -6% | growth inhibition [1, 8]: 56% | growth inhibition ([1]; at 50.0 µM): 52.3% | growth inhibition [2, 7]: -2% | growth inhibition [2, 8]: 61% | growth inhibition ([2]; at 50.0 µM): 52.8% | growth inhibition [3, 7]: 1% | growth inhibition [3, 8]: 55% | growth inhibition ([3]; at 50.0 µM): 45.7% | growth inhibition [4, 7]: -4% | growth inhibition [4, 8]: 59% | growth inhibition ([4]; at 50.0 µM): 49% | growth inhibition [5, 7]: -2% | growth inhibition [5, 8]: 58% | growth inhibition ([5]; at 50.0 µM): 52% | growth inhibition [6, 7]: -4% | growth inhibition [6, 8]: 64% | growth inhibition ([6]; at 50.0 µM): 56.5%

CC(C(O)Cc1ccccc1)N(C)N=Nc1ccc([N+](=O)[O-])cc1 (configuration not stated)
growth inhibition [1, 7]: 35% | growth inhibition [1, 8]: 84% (active) | growth inhibition ([1]; at 50.0 µM): 64.3% | growth inhibition [2, 7]: 18% | growth inhibition [2, 8]: 59% | growth inhibition ([2]; at 50.0 µM): 61.6% | growth inhibition [3, 7]: 24% | growth inhibition [3, 8]: 91% (active) | growth inhibition ([3]; at 50.0 µM): 85.7% (active) | growth inhibition [4, 7]: 21% | growth inhibition [4, 8]: 86% (active) | growth inhibition ([4]; at 50.0 µM): 28.3% | growth inhibition [5, 7]: 23% | growth inhibition [5, 8]: 92% (active) | growth inhibition ([5]; at 50.0 µM): 72.7% (active) | growth inhibition [6, 7]: 51% | growth inhibition [6, 8]: 89% (active) | growth inhibition ([6]; at 50.0 µM): 78.5% (active)

S=P([S][Sn]([S]P(=S)(c1ccccc1)c1ccccc1)([c]1ccccc1)[c]1ccccc1)(c1ccccc1)c1ccccc1
growth inhibition [1, 7]: 22% | growth inhibition [1, 8]: 82% (active) | growth inhibition ([1]; at 50.0 µM): 34.9% | growth inhibition [2, 7]: 21% | growth inhibition [2, 8]: 73% (active) | growth inhibition ([2]; at 50.0 µM): 19.6% | growth inhibition [3, 7]: 33% | growth inhibition [3, 8]: 96% (active) | growth inhibition ([3]; at 50.0 µM): 91.9% (active) | growth inhibition [4, 7]: 25% | growth inhibition [4, 8]: 48% | growth inhibition ([4]; at 50.0 µM): 89.9% (active) | growth inhibition [5, 7]: 24% | growth inhibition [5, 8]: 69% | growth inhibition ([5]; at 50.0 µM): 89.2% (active) | growth inhibition [6, 7]: 33% | growth inhibition [6, 8]: 92% (active) | growth inhibition ([6]; at 50.0 µM): 77.8% (active)
